Data on 39 compounds can be found in PubChem BioAssay (NCI).

Test [1] is described as follows: NCI Yeast Anticancer Drug Screen. Data for the rad50 strain (AID 155).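 Note: 0% = growth of vehicle-only cultures of the same strain.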 Conditions: S. cerevisiae rad50 strain growth inhibition, stronger effect = higher value; at 50.0 µM unless noted. The procedure, abridged: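 Relative growth inhibition (compound vs vehicle) was measured in yeast with a defined repair-gene alteration.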
Test [2] is described as follows: NCI Yeast Anticancer Drug Screen. Data for the mec2-1 strain (AID 157). As to conditions: S. cerevisiae mec2-1 strain, stronger effect = higher value; at 50.0 µM unless noted. In outline:
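Using mec2-1 yeast: add compound, measure growth, express inhibition versus vehicle-treated cultures.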

Test [3] in a line: NCI Yeast Anticancer Drug Screen. Data for the sgs1 mgt1 strain (AID 161).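 Note: 0% = growth of cultures given vehicle only.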 As to conditions: S. cerevisiae sgs1 mgt1 strain, stronger effect = higher value; at 50.0 µM unless noted. The procedure, abridged: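 Compounds are added to genetically altered yeast, and growth is compared with cultures given vehicle alone to give percent inhibition.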
A short description of test [4]: NCI Yeast Anticancer Drug Screen. Data for the cln2 rad14 strain (AID 165).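 Note: 0% = growth equal to vehicle treated cultures.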 Conditions: S. cerevisiae cln2 rad14 strain, stronger effect = higher value; at 50.0 µM unless noted. The procedure, abridged:
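Yeast strain cln2 rad14, bearing defects in cell cycle control and DNA repair, serves as the test system; values reflect growth inhibition compared with vehicle.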

Test [5] in a line: NCI Yeast Anticancer Drug Screen. Data for the bub3 strain (AID 167). Conditions: S. cerevisiae bub3 mutant strain, stronger effect = higher value; at 50.0 µM unless noted. The procedure, abridged: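 Screening used yeast with an engineered genetic alteration affecting cell cycle control. Compound-exposed cultures were compared with vehicle cultures, and reduced growth was taken as inhibition.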

Test [6] can be described thus: NCI Yeast Anticancer Drug Screen. Data for the mlh1 rad18 strain (AID 175). Conditions: S. cerevisiae mlh1 rad18 strain growth inhibition, stronger effect = higher value; at 50.0 µM unless noted. In outline:
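Steps: expose repair-defective yeast to compound; measure growth; express inhibition against vehicle-treated controls.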

Values joined by “and” are separate entries in the source; they are usually repeats but may differ in a detail not shown here. Equal entries are not always repeated. About 79,000 compounds went through this panel and 15% of them were active in at least one assay; those are over-represented in the sample as a whole. Values without a mark were called inactive. Active and inactive are the calls of the source. Cut-off read from the data, not from the text of the source: active = growth inhibition above about 70%; inactive = the rest.

As for `COC(=O)C1=CN(CCc2ccc(O)cc2)C(=O)C2C1CC(O)C2C` (centres undefined), the growth inhibition was 5.6% in test [1]; -6.2% in test [2]; 1.2% in test [3]; -2.2% in test [4]; -4.55% in test [5]; -10.2% in test [6].
Consider `O=C(c1ccccc1)C(C(Nc1ccccc1)c1ccccc1)N1CCOCC1` (centres undefined), for which the growth inhibition in test [1] was 6.65%; in test [2], -5%; in test [3] it was -16%; in test [4], -47.3%; in test [5] it was 27.4%; in test [6], 22.6%.
Turning to `Nc1c(F)c(F)c(N=Nc2ccccc2)c(F)c1F`, the growth inhibition in test [1] was 5.2%; in test [2], 7.1%; in test [3], 3.8%; in test [4], 7.05%; in test [5] it was 24.4%; in test [6], -17.1%.
Regarding `CC(O)C(O)CC(/C=N/NC(=O)c1ccccc1)=N/NC(=O)c1ccccc1` (centres undefined), the growth inhibition in test [1] is 3.55%; in test [2], 4.25%; in test [3], -14.6%; in test [4], -7.55%; in test [5], -0.75%; in test [6], 2.8%.
Consider `O=c1cc(C(F)(F)F)[nH]c2ccc(F)cc12`, for which the growth inhibition in test [1] is 1.95%; in test [2] it was -10.4%; in test [3], 6.4%; in test [4] it was -27.6%; in test [5], -27%; in test [6] it was 7.55%.
On to `CCCCCCCCCOCC(=O)O`, for which the growth inhibition was 34.4% in test [1]; 5.55% in test [2]; 7.5% in test [3]; 3.15% in test [4]; 2.3% in test [5]; 6.4% in test [6].
As for `N#C/C(=C\c1cc(Cl)cc(Cl)c1O)c1nc2ccccc2[nH]1`, the growth inhibition in test [1] is 43%; in test [2], 13.7%; in test [3] it was 38.4%; in test [4] it was 11.5%; in test [5] it was 26.9%; in test [6], 5.65%.
As for `CCCNC(=O)NS(=O)(=O)c1ccc(Cl)cc1`, the growth inhibition in test [1] is -4.15% and -5.15%; in test [2], 0.2% and -0.4%; in test [3], 4.2% and 1.6%; in test [4] it was 15.6% and -26.4%; in test [5], 11.7% and 23.1%; in test [6], 38.3% and -7.15%.
`CN(/C(=N/C(=S)NCc1ccccc1)SCc1ccccc1)c1ccccc1`: the growth inhibition in test [1] is 38%; in test [2], 29.6%; in test [3] it was 35.6%; in test [4] it was 9.45%; in test [5], 38.1%; in test [6] it was 58%.
On to `CC(C)N(C(C)C)S(C)(=O)=O`, for which the growth inhibition was -0.3% in test [1]; -0.5% in test [2]; -3.9% in test [3]; -17.8% in test [4]; 10.3% in test [5]; 3.1% in test [6].
On to `O=[N+]([O-])c1cccc(SSc2cccc([N+](=O)[O-])c2)c1`, for which the growth inhibition in test [1] is 0.45% and -34.8%; in test [2] it was -16.1% and -57%; in test [3], -1.8% and -61.9%; in test [4], -2.95% and -12.7%; in test [5] it was -3.1% and -35.6%; in test [6], -1.3% and -65.8%.
With `CC[N+](CC)(CC)CCOc1nc(OCC[N+](CC)(CC)CC)nc(OCC[N+](CC)(CC)CC)n1`, the growth inhibition was 11.8% in test [1]; 11% in test [2]; 10.3% in test [3]; 9.1% in test [4]; 17.1% in test [5]; 35% in test [6].
For the compound `Oc1cc2c(cc1C(Nc1ncccn1)c1ccc3c(c1)OCO3)OCO2` (centres undefined), the growth inhibition in test [1] is -0.4%; in test [2] it was 6.8%; in test [3], 12.8%; in test [4], -16.3%; in test [5], 19.4%; in test [6] it was 15.3%.
In the case of `CCOC(=O)c1oc2cc(O)ccc2c(=O)c1-c1ccc(OC)c(OC)c1`, the growth inhibition in test [1] was 5.95%; in test [2], -1.7%; in test [3], 16.3%; in test [4], 3.45%; in test [5], 4.65%; in test [6] it was 11.8%.
Regarding `CC(=O)Sc1ccc2c(c1)-c1ccccc1C2=O`, the growth inhibition in test [1] was 28.6%; in test [2], 27.2%; in test [3], 22.4%; in test [4] it was 8.25%; in test [5], 39.6%; in test [6] it was 16.9%.
As for `CCNc1ncnc2ncn(C)c12`, the growth inhibition in test [1] was 18.9%; in test [2], -6.9%; in test [3], 15.1%; in test [4], 12.6%; in test [5], 15.1%; in test [6], -0.5%.
On to `Cc1ccc(=O)[nH]n1`, for which the growth inhibition was -3.25% and -31.6% in test [1]; -21.7% and -16.3% in test [2]; -9.8% and -17.8% in test [3]; -8.35% and -28.9% in test [4]; -16.1% and -27.5% in test [5]; 3.75% and -20% in test [6].
Regarding `CCCCN=C(N)C(N)=NCCCC`, the growth inhibition in test [1] was -13.8%; in test [2], -4.65%; in test [3], -5.7%; in test [4], -28.3%; in test [5], 0.5%; in test [6], -18.7%.
`C=CCS(=O)(=O)CC=C`: the growth inhibition was 23.9% in test [1]; -12.5% in test [2]; -7.3% in test [3]; 3% in test [4]; -15.6% in test [5]; 17.9% in test [6].
Regarding `CC(=O)N1C(=O)CC23c4cccc([N+](=O)[O-])c4C(=O)N2CCCN13` (centres undefined), the growth inhibition in test [1] is 8.8%; in test [2] it was 0.35%; in test [3], 0.9%; in test [4], 10.6%; in test [5] it was -21.8%; in test [6], 17.4%.
Turning to `CC1=NN(c2ccc(S(=O)(=O)O)cc2)C(=O)C1N=Nc1ccc(-c2ccc(N=Nc3ccc(O)c(C(=O)O)c3)c(C)c2)cc1C` (centres undefined), the growth inhibition in test [1] is 17.6%; in test [2] it was 20.9%; in test [3] it was 17.3%; in test [4] it was 17.1%; in test [5], 23.4%; in test [6], 30.7%.
Take `CSc1nc2c(nc(N)n2C2OCC(O)C(O)C2O)c(=O)n1C` (centres undefined): the growth inhibition in test [1] was 12.1%; in test [2], 14.1%; in test [3] it was 22.6%; in test [4], 32.6%; in test [5], 17.9%; in test [6], 32.2%.
Regarding `CCN(CC)c1ccc2cc(-c3csc(-c4ccc(N(C)C)cc4)n3)c(=O)oc2c1`, the growth inhibition in test [1] was 26.5%; in test [2], 12.7%; in test [3] it was -5.25%; in test [4], 16.9%; in test [5], -13.1%; in test [6], -20.3%.
Take `CCN(CC)c1ccc2c(c1)C(=O)c1ccccc1-2`: the growth inhibition was -6.7% in test [1]; 27.6% in test [2]; 14.2% in test [3]; 15.8% in test [4]; 38.8% in test [5]; 30.6% in test [6].
`CCOc1ccc(N2C(=O)/C(=C/c3ccc(N(CCC#N)CCC#N)cc3)N=C2c2cc([N+](=O)[O-])ccc2Cl)cc1`: the growth inhibition in test [1] is 5.85%; in test [2], -1.15%; in test [3], -9.8%; in test [4], 17.8%; in test [5], 9.3%; in test [6], -6.6%.
As for `O=C(CCC/C(CC(=O)c1ccc(Br)cc1)=N\O)Nc1ccccc1`, the growth inhibition is 52.9% in test [1]; 25.8% in test [2]; 17.8% in test [3]; 19.6% in test [4]; 28.7% in test [5]; 25.7% in test [6].
In the case of `Cc1cc2nc3c(C(OC4OC(CO)C(O)C(O)C4O)C(O)CO)nn(-c4ccc(F)cc4)c3nc2cc1C` (centres undefined), the growth inhibition in test [1] was 3.6%; in test [2], -6.85%; in test [3], -47.7%; in test [4], 25.6%; in test [5] it was 3.45%; in test [6], 1%.
Take `Cc1ccc(OS(=O)(=O)c2cccc(S(=O)(=O)Oc3ccc(C)cc3)c2)cc1`: the growth inhibition is 19.9% in test [1]; 3.35% in test [2]; 8.9% in test [3]; 7.7% in test [4]; 9.45% in test [5]; 6.15% in test [6].
Consider `Cn1cnc2nc(Cl)nc(N)c21`, for which the growth inhibition in test [1] is 0%; in test [2], -4.15%; in test [3], 6.05%; in test [4], -16.6%; in test [5], 7.75%; in test [6], -9.4%.
For `CCOC(=O)C1CC1`, the growth inhibition was -9.65% in test [1]; -39.5% in test [2]; 1% in test [3]; 0.05% in test [4]; -9.75% in test [5]; -2.7% in test [6].
On to `CCOC(=O)c1ccc(N/C(C)=C/C(=O)OC)cc1`, for which the growth inhibition in test [1] is 3.45%; in test [2], -8.4%; in test [3] it was 11.2%; in test [4], -20.7%; in test [5] it was 1.95%; in test [6] it was 3.55%.
With `CC1Cn2c(Cc3ccccc3)nnc2S1` (centres undefined), the growth inhibition was -15.2% in test [1]; 1.25% in test [2]; 5.45% in test [3]; 19.5% in test [4]; -4.6% in test [5]; -4.75% in test [6].
For `OC1C(SCc2ccccc2)OCC2OC3(CCCCC3)OC21` (centres undefined), the growth inhibition was -5.1% in test [1]; -5.7% in test [2]; -9% in test [3]; -5.9% in test [4]; 1.75% in test [5]; 9.45% in test [6].
For `O=C(CNc1nncs1)NO`, the growth inhibition in test [1] is 15.1%; in test [2], -8.95%; in test [3], 0.3%; in test [4], 1.05%; in test [5], -1.35%; in test [6] it was -1.7%.
Regarding `ClCCCN(CCCCl)c1ccc(C=Nc2cccc(Cl)c2)c(Cl)c1`, the growth inhibition in test [1] is 91.1% (active); in test [2], 76.6% (active); in test [3], 95.5% (active); in test [4], 85.2% (active); in test [5], 81.5% (active); in test [6], 93.5% (active).
In the case of `c1ccc(-c2nc3ccccc3s2)cc1`, the growth inhibition in test [1] is 25.2% and 18.6%; in test [2] it was -22.4% and -0.5%; in test [3], 24.1% and -17.9%; in test [4], 23.8% and -20.2%; in test [5], 8.55% and -4.35%; in test [6], 40.4% and 2.6%.
Consider `Cc1cc2c(cc1Cl)SC(NNC1=NCCN1)=NS2(=O)=O`, for which the growth inhibition is -23.1% in test [1]; -8.65% in test [2]; -20% in test [3]; -2.25% in test [4]; -17.9% in test [5]; 9.95% in test [6].
As for `BrC1CC2CCC1CC2` (centres undefined), the growth inhibition in test [1] was -14.7%; in test [2], -6.45%; in test [3], -7.2%; in test [4], -6.8%; in test [5], -7.05%; in test [6], 16.6%.
`CC(=O)N1CCC(/C(C)=N/O)CC1`: the growth inhibition in test [1] is 4.9%; in test [2], -10.1%; in test [3], -12.6%; in test [4] it was -33.8%; in test [5], -13.8%; in test [6], 0.45%.
